Test results reported in article PMC5540273 (PLoS ONE, 2017).

What was measured:
Conditions in all cases: concentration: 1 μM, replicates: in singlicate; n = 1
SRPK2 = test system: SRPK2
SRPK3 = test system: SRPK3
STK16 = test system: STK16
STK33 = test system: STK33
STK35 = test system: STK35
STK36 = test system: STK36
STK39 = test system: STK39
SYK = test system: SYK
SgK110 = test system: SgK110
TAK1 = test system: T1, TAK1
T1 construct: gene MAP3K7
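Also: KINOMEscan kinase panel screen.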

Compound	%Inh (SRPK2)	%Inh (SRPK3)	%Inh (STK16)	%Inh (STK33)	%Inh (STK35)	%Inh (STK36)	%Inh (STK39)	%Inh (SYK)	%Inh (SgK110)	%Inh (TAK1)
O=C(Nc1n[nH]c2nc(-c3cccs3)c(Br)cc12)C1CC1 [SB-735297]	0%	8%	0%	0%	0%	12%	7%	10%	0%	6%
Cn1cncc1-c1cc2c(Nc3ccc(OCc4ccccc4)cc3)ncnc2cn1 [GW281179]	0%	0%	4%	0%	0%	0%	12%	27%	0%	0%
O=C1NC(=O)C(c2ccc(Cl)cc2)=C1Nc1cccc(Cl)c1 [SB-317651]	3%	8%	0%	0%	0%	2%	17%	0%	0%	34%
CC(=O)c1c(C)c2cnc(Nc3ccn(C)n3)nc2n(C2CCCC2)c1=O	0%	0%	55%	0%	5%	0%	0%	0%	0%	11%
CNc1cc(-c2ccc3c(N)n[nH]c3c2)nc(N)n1 [GSK2224810]	1%	0%	19%	0%	6%	0%	0%	7%	0%	26%
Fc1ccc(-c2nc[nH]c2-c2ccncc2)cc1 [SB-217360]	0%	3%	14%	1%	0%	0%	0%	33%	15%	0%
CC(C)c1ccc(O)cc1Nc1ccnc2ccc(C(F)(F)F)cc12 [GW482059]	0%	16%	0%	19%	0%	0%	0%	23%	0%	0%
CCn1c(-c2c(N)noc2C)nc2cnccc21 [SB-737856]	0%	2%	0%	0%	0%	0%	6%	1%	0%	0%
CN1c2ccc(-c3ccc(C(N)=O)cc3)cc2-c2[nH]ncc2S1(=O)=O	8%	0%	1%	0%	12%	0%	3%	26%	0%	31%
COc1cccc(NC(=O)Nc2ccc(C)c(-c3ccc(C(=O)Nc4ccncc4)cc3)c2)c1 [GSK1398474]	0%	27%	11%	0%	0%	51%	33%	40%	0%	0%
CS(=O)(=O)Cc1ccc(Nc2nccc(-c3c(-c4cccc(NC(=O)C5CCCCC5)c4)nn4ncccc34)n2)cc1 [GSK350559]	0%	0%	12%	4%	9%	81%	37%	4%	0%	2%
O=C(Nc1n[nH]c2cc(-c3ccsc3)ccc12)C1CC1 [SB-732932]	0%	75%	23%	0%	0%	2%	0%	13%	0%	7%
Cn1cnc2c(N)ncnc21 [SKF-97623]	10%	18%	0%	0%	19%	0%	2%	0%	0%	0%
COc1ccc2cc(-c3nc(-c4ccccc4C(C)C)[nH]c3-c3ccncc3)ccc2c1 [SB-660566]	0%	0%	9%	0%	38%	41%	31%	10%	0%	0%
COC(=O)C(NC(=O)NC1CCN(c2ccnc(Nc3ccc(F)cc3)n2)C1)c1ccccc1 (centres unmarked) [GSK1379712]	0%	0%	0%	0%	0%	29%	0%	21%	19%	12%
COc1ccc(Nc2nccc(N3CCC(NC(=O)C(C)c4ccc(Cl)cc4)C3)n2)cc1 (centres unmarked) [GSK1379735]	0%	34%	0%	0%	7%	1%	13%	25%	0%	0%

Compound	%Inh (SRPK2)	%Inh (SRPK3)	%Inh (STK16)	%Inh (STK33)	%Inh (STK35)	%Inh (STK36)	%Inh (STK39)	%Inh (SYK)	%Inh (SgK110)	%Inh (TAK1)
CCCCc1nn2ncccc2c1-c1ccnc(NC2CC2)n1 [GW684374]	0%	0%	20%	0%	0%	0%	0%	0%	0%	0%
CCn1c(-c2ccccc2)nc2cnccc21 [SB-733416]	0%	5%	0%	0%	7%	0%	8%	17%	0%	0%
FC(F)(F)c1ccccc1-c1cc(-c2c[nH]nc2-c2ccccn2)ccn1 [GW679396]	0%	0%	20%	0%	0%	29%	7%	25%	0%	4%
Cc1cnc(N)c(/C=C/c2cncc(C(=O)NCCc3ccc(Cl)cc3Cl)c2)c1.Cl [GSK190937]	34%	0%	1%	5%	0%	28%	2%	22%	9%	0%
Cc1ccc(NC(=O)Nc2ccccc2F)cc1-c1ccc(C(=O)Nc2ccncc2)cc1 [GSK1398477]	0%	28%	11%	8%	21%	6%	0%	44%	0%	0%
O=C(Nc1n[nH]c2nc(-c3cccs3)c(Br)cc12)C1CCCC1 [SB-743341]	15%	20%	23%	1%	0%	1%	33%	5%	18%	38%
Cc1cccc2c(-c3ccncn3)c(-c3ccc(F)cc3)nn12 [GW515532]	0%	14%	0%	0%	27%	0%	0%	0%	0%	0%
Cc1ccc(NC(=O)Nc2ccccc2)cc1-c1ccc(C(=O)Nc2ccncc2)cc1 [GSK1398471]	0%	0%	9%	0%	0%	0%	3%	24%	0%	0%
COc1ccc(Nc2nccc(NCCNC(=O)Nc3cc(C)ccc3C)n2)cc1 [GSK1379899]	0%	10%	0%	0%	0%	0%	0%	24%	0%	0%
COc1ccc(-c2coc3ccc(-c4nnc(C)o4)cc23)cc1	0%	0%	21%	0%	0%	13%	0%	17%	52%	0%
CC(C)c1cc(-c2ccc3c(N)n[nH]c3c2)nc(N)n1 [GSK2250882]	0%	29%	21%	0%	0%	0%	0%	0%	0%	1%
COc1ccc(Nc2nccc(-c3ccc(NC(=O)c4cc5cc(F)ccc5[nH]4)cc3)n2)cc1 [GSK1229496]	14%	7%	2%	0%	0%	0%	0%	8%	0%	0%
Cc1ccc(NC(=O)c2ccc(Cl)cc2)cc1-c1ccc(C(=O)Nc2ccncc2)cc1 [GSK1398467]	0%	0%	7%	0%	0%	0%	6%	3%	0%	0%
Cc1ccc(-c2nc(Nc3ccncc3)c3ccccc3n2)s1 [GSK189015]	0%	18%	12%	12%	18%	0%	15%	5%	0%	0%
Nc1nccc(-c2c(-c3ccc(F)cc3)ncn2C2CCN(Cc3ccccc3)CC2)n1 [SB-219980]	0%	0%	0%	33%	79%	29%	0%	0%	0%	7%
CS(=O)(=O)CCNCc1nc(-c2ccc3ncnc(Nc4ccc(OCc5ccccc5)c(Cl)c4)c3c2)cs1.Cl [GW582764]	36%	0%	0%	0%	0%	0%	4%	20%	0%	0%
